This is one part of a sample in which hits are shown more often than they occur.
TTR transcr act = TTR transcription activation, primary screen; activation, % at 16.7 µM; actives 1.3% (n = 92,000); AID 1117267; SH-SY5Y TTR promoter Gaussia luciferase, luminescence; 100% = recombinant luciferase protein wells;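 active means activation above the mean of all tested compounds plus 3 SD, cut at about 9.5% in these data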;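 further: cells exposed to compounds for one day before reading; 0% = median of all test compound wells on the plate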
HuH7 TTR inh = HuH7 TTR transcription inhibition, counter-screen; inhibition, % at 16.7 µM; HuH7 TTR promoter-Gaussia luciferase reporter, luminescence; AID 1117279; actives 4% (n = 1,100); shares compounds with TTR transcr act;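 active means average inhibition above the solvent-only control wells' mean plus 3 SD, cut at about 15% in these data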;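 further: 0% = cells with DMSO only and 100% = cells with inhibitor control FD; inhibitors lower well luminescence so higher value means more inhibition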
TTR act confirm = confirmation of human transthyretin transcription activators; AID 1117280; SHSY5Y TTR promoter Gaussia luciferase, luminescence; 100% = purified Lucia enzyme wells, no cells; 1,100 tested, under 10 active; activation, % at 16.7 µM; shares compounds with TTR transcr act;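 active means mean activation above a set limit taken from the earlier primary screen, cut at about 11% in these data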;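 further: 0% = DMSO-treated cells and 100% = recombinant Lucia luciferase without cells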
* hit, by the source's call.

SMILES	TTR transcr act	others
COc1cccc(NC(=O)Nc2c(-c3ccc(C)cc3)nc3ncccn23)c1	0.0
CSc1ccccc1NC(=O)COC(=O)CCC(=O)c1ccc(F)cc1	-1.1
CCCNC(=O)c1ccc(SC)cc1OC	2.5
CC(=O)Nc1ccc(S(=O)(=O)N[C@@H](C)C(=O)OCC(=O)NC2CCCC2)cc1	0.9
CCOc1ccc2nc(NC(=O)CSc3nc(SC)ns3)sc2c1	19.6*	HuH7 TTR inh=-7.5;TTR act confirm=0.6
COC(=O)CCN1CCN(S(=O)(=O)c2cccc(Br)c2)CC1	2.4
O=C(O)CCc1ccc(-c2cccs2)n1NC(=O)c1ccco1	-3.3
COc1ccc(NC(=O)CC2SC(N3CCCC3)=NC2=O)cc1Cl (centres undefined)	6.1
CSc1cccc(NC(N)=S)c1	-0.2
O=S1(=O)c2c(cccc2N2CCC[C@@H]2CO)O[C@@H]2CCN1C2	-0.3
Cc1cc(C(=O)NCCCn2ccnc2)cs1	0.4
Cc1cc(C(=O)OCC(=O)N2CCOCC2)c(C)n1-c1ccccc1	0.5
COc1ccc(N(C(=O)CNC(=O)c2cccs2)C(C(=O)NC2CCCC2)c2ccncc2)cc1 (centres undefined)	-1.5
COc1cc(OC)c2c(C)cc(=O)oc2c1C(CCN1CCN(c2ccccc2)CC1)c1ccc2c(c1)OCO2 (centres undefined)	-7.3
COc1ccc(CC(=O)c2ccc(OC)c(OC)c2)cc1	1.1
CC(=O)NC(Cc1ccccc1C)C(=O)NC1CCN(c2c3c(nc4ncnn24)CCC3)CC1 (centres undefined)	-1.0
COc1ccc(OC)c(NC(=O)C(=O)NNC(=O)COc2ccc(Br)cc2C)c1	43.1*	HuH7 TTR inh=-8.6;TTR act confirm=0.1
CCN(C(=S)Nc1ccc(C(C)=O)cc1)C1CCCCC1	32.2*	HuH7 TTR inh=-4.2;TTR act confirm=-0.3
CC(=O)N1CCc2cc(N=NC3=C(O)CC(C)(C)CC3=O)ccc21	3.9
CN(C)c1ccc(C(=O)OCC(=O)N2CCCC2)cc1	13.0*	HuH7 TTR inh=-14.7;TTR act confirm=-0.5
COc1ccc(S(=O)(=O)N2CCC(C(=O)N[C@@H](C)C(=O)NCc3ccco3)CC2)cc1	-1.8
COc1ccc(C(=O)Nc2cccc([N+](=O)[O-])c2)cc1Br	15.4*	HuH7 TTR inh=8.4;TTR act confirm=-0.5
Cc1[nH]c2ccccc2c1C(=O)CSc1nc2ncc(Cl)cc2[nH]1	-1.9
COC(=O)c1cc(-c2cc(Cl)cc(Cl)c2)c(=O)n2c1CCC2	3.8
O=C(COC(=O)c1ccc(CO)cc1)Nc1ccc2ccccc2c1	-0.6
SMILES	TTR transcr act	others
O=S1(=O)CCSC[C@@H](CNCc2ccco2)N1	-1.2
CCCCCCC(=O)O	0.3
Cc1cccc(N2O[C@H]3C=C[C@@H]2C3)n1	-0.8
COc1ccc(N(C(=O)Cc2cccs2)C(C(=O)NC2CCCC2)c2ccncc2)cc1 (centres undefined)	18.3*	HuH7 TTR inh=-5.7;TTR act confirm=-0.6
CN(C)c1ccc(C(C(=O)NC2CCCCC2)N(Cc2ccco2)C(=O)c2snc(C(N)=O)c2N)cc1 (centres undefined)	11.5*	HuH7 TTR inh=7.3;TTR act confirm=-1.1
CN(C)CCNC(=O)c1csc(Nc2cccc3ccccc23)n1	-0.2
Cn1c(N)nc2nc[nH]c2c1=S	1.1
O=C(COC(=O)c1ccc2ccccc2c1O)Nc1ccccc1	0.3
O=C(CN1C(=O)NC2(CCCC2)C1=O)Nc1ccccc1N1CCCC1	-0.7
COc1ccc(CN2CCC2(C)C(=O)NCc2ccc3c(c2)OCO3)c2ccccc12 (centres undefined)	0.7
COC(=O)C1=C(C)N(CCc2cc(OC)c(OC)c(OC)c2)C(=O)N[C@H]1c1ccccc1	-1.0
O=C(Nn1c(-c2ccccc2)nc2ccccc2c1=O)c1ccco1	0.6
COc1cccc(CNC(=O)c2ccc(NC(=O)C3=CSCCO3)cc2)c1	-1.5
COc1cc(-c2c(C(=O)c3ccccc3)[nH]c(N)c2C(N)=O)ccc1O	3.4

Screening results from PubChem BioAssay.
